Records with an inconclusive call do not appear. Activity calls are given as the source filed them. Calls follow the shape of the dose curve; as a rule, active = well fitted curve in the direction sought with a large enough effect in the repeat runs; inconclusive = weak or mixed curves; inactive = no such curve, though single readings can be large; an effect the other way counts as inactive or inconclusive.
What was measured:
[1] = qHTS assay to identify small molecule agonists of the RXR signaling pathway - cell viability counter screen (AID 1159529); also: nearly all actives have a fitted effect of over 50% in size; also: potency is read from the fitted curve at half-maximal effect; as to activity change, negative = cytotoxicity: series mostly up to about 77 µM
Procedure, shortened: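 Luminescence from CellTiter-Glo (30 min, RT) measured viability in the same wells as the beta-lactamase reporter readout. Cells: GeneBLAzer RXR-alpha HEK 293T, 2% charcoal-stripped FBS. Compound exposure 16 hr, 37 C.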

[2] = qHTS assay to identify small molecule antagonists of the retinoid acid receptor (RAR) signaling pathway - cell viability counter screen (AID 1159551); also: nearly all actives have a fitted effect of over 35% in size
Procedure, shortened: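 C3RL4 RARE-luciferase line; cpds + retinol 1 uM final, 6 h, 37 C/5% CO2; CellTiter-Glo ATP luminescence, 30 min RT.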

[3] = qHTS assay to identify small molecule antagonists of the retinoic acid receptor (RAR) signaling pathway (AID 1159552; also: nearly all actives have a fitted effect of over 50% in size)
Procedure, shortened: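 Luminescence from a RARE luciferase reporter in C3RL4 cells served as read-out. Cells received compounds together with 1 uM final retinol and incubated 6 hr at 37 C before detection reagent was added for 30 min at room temperature.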

[4] = qHTS assay to identify small molecule agonists of the retinoic acid receptor (RAR) signaling pathway (AID 1159553); also: potency is read from the fitted curve at half-maximal effect
Procedure, shortened: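 RARE-luc C3RL4 cells; overnight attachment 37 C/5% CO2; compound (DMSO) 6 hr; luciferase reagent, 30 min RT; luminescence read-out.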

[5] = qHTS assay to identify small molecule antagonists of the estrogen related receptor (ERR) signaling pathway - cell viability counter screen (AID 1224818); also: series mostly up to about 46 µM
Procedure, shortened: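 Fluorescence from CellTiter-Fluor, read 30 min after reagent addition at 37 C, measured viability of ERR cells exposed to compounds for 17.5 h. Cells had settled 6 h before dosing.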

[6] = qHTS assay to identify small molecule antagonists of the estrogen related receptor signaling pathway with the pleiotropic PPARgamma coactivator (PGC) cell viability counter screen (AID 1224822; also: series mostly up to about 46 µM)
Procedure, shortened: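 Fluorescence read-out of CellTiter-Fluor after 30 min at 37 C; PGC/ERR cells, 2,000 per well, had been exposed to DMSO-dissolved compounds for 17.5 h following a 6 h pre-incubation.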
% is scaled to controls: 0 for no effect and ±100 for the full control effect.

CC(=O)O[C@H]1C[C@@H]2CC[C@@H]3[C@H](CC[C@@]4(C)[C@H]3C[C@H]([N+]3(C)CCCCC3)[C@@H]4OC(C)=O)[C@@]2(C)C[C@@H]1N1CCCCC1
inactive: Potency [1] | Potency [2]

C=C(C)C(=O)OC(C)C
inactive: Potency [1] | Potency [2] | Potency [3]

N#CCCNCCC#N
inactive: Potency [1] | Potency [2]

CC(=O)NCCCS(=O)(=O)O
inactive: Potency [1] | Potency [2] | Potency [3]

Cc1cccc(OCCOc2cccc(C)c2)c1
inactive: Potency [1] | Potency [2] | Potency [3]

CNS(=O)(=O)Cc1ccc2[nH]cc(CCN(C)C)c2c1
inactive: Potency [1] | Potency [2]

COc1ccc2[nH]c(S(=O)Cc3ncc(C)c(OC)c3C)nc2n1 (centres undefined)
inactive: Potency [1] | Potency [2]

COCCCCCCCCOCCC[Si](C)(O[Si](C)(C)C)O[Si](C)(C)C
inactive: Potency [1] | Potency [2]

CN1CCC[C@@H]1c1cccnc1
inactive: Potency [1]

Cc1ccccc1N=Nc1ccc(N=Nc2c(O)ccc3ccccc23)c(C)c1
inactive: Potency [1] | Potency [2]

Cc1nc2ccccc2n1Cc1ccc(Cl)cc1
inactive: Potency [1] | Potency [2] | Potency [3]

CCCCOCCOCCOCCOCCO
inactive: Potency [1] | Potency [2]

Cc1ccc(C(N)=O)cc1N
inactive: Potency [1] | Potency [2]

CCOC(=S)SSC(=S)OCC
inactive: Potency [1] | Potency [2]

c1ccc(-c2nc[nH]c2-c2ccccc2)cc1
inactive: Potency [1] | Potency [2]

CCCC(=O)OCC
inactive: Potency [1] | Potency [2]

O=S(=O)(O)c1ccc(O)c2ncccc12
inactive: Potency [1] | Potency [2]

CC(=O)SCc1ccco1
inactive: Potency [1] | Potency [2]

NCc1ccccc1
inactive: Potency [1] | Potency [2]

Nc1nc(N)c(-c2ccccc2)s1
inactive: Potency [1] | Potency [2]

C=CC(=O)OCCOC(=O)CCC(=O)O
inactive: Potency [1] | Potency [2]

CC(C)c1ccccc1C(C)C
inactive: Potency [1] | Potency [2]

Cc1cc(C)c(S(=O)(=O)O)cc1N=Nc1cc(S(=O)(=O)O)c2ccccc2c1O
inactive: Potency [1]

S=C(S)NCCNC(=S)S
inactive: Potency [1] | Potency [2]

CC(C)(C)c1ccc(S)cc1
inactive: Potency [1] | Potency [2]

CC(=O)[C@@]1(O)CC[C@H]2[C@@H]3C[C@H](C)C4=CC(=O)CC[C@]4(C)[C@H]3CC[C@@]21C
inactive: Potency [1] | Potency [2]

CC1(C)CCC(C)(C)c2cc(NC(=O)c3ccc(C(=O)O)cc3)ccc21
inactive: Potency [1] | Potency [2]

CC(CN)CCCN (centres undefined)
inactive: Potency [1] | Potency [2] | Potency [3]

SC1CCCC1
inactive: Potency [1] | Potency [2] | Potency [3] | Potency [4]

CCOC(=O)CC(C)C
inactive: Potency [1] | Potency [2]

CC(C)CCCC(C)CCO (centres undefined)
inactive: Potency [1] | Potency [2]

CCCCOC(=O)c1ccccc1C(=O)OCC(CC)CCCC (centres undefined)
inactive: Potency [1] | Potency [2]

NC[C@H]1O[C@H](O[C@H]2[C@H](O)[C@@H](O[C@H]3O[C@H](CO)[C@@H](O)[C@H](N)[C@H]3O)[C@H](N)C[C@@H]2N)[C@H](O)[C@@H](O)[C@@H]1O
inactive: activity change, negative = cytotoxicity [1] -2.14% [at 6.97 µM] | activity change, negative = cytotoxicity [2] -0.107% [at 8.39 µM]

CCCCCCCCCCCCCCCCCBr
inactive: activity change, negative = cytotoxicity [1] -2.08% [at 15.8 µM] | activity change, negative = cytotoxicity [2] 0.698% [at 19 µM]

COc1ccc(OC)c(OC)c1
inactive: Potency [1] | Potency [2]

Cc1cccc(Oc2ccccc2)c1
active: Potency [1] 1.9 µM

CCCCCCCCCC=O
inactive: Potency [1] | Potency [2]

CCCC[C@H]1CN(CC2CCOCC2)C(=O)OC12CCN(C1(C)CCN(C(=O)c3c(C)ncnc3C)CC1)CC2
inactive: Potency [1] | Potency [2]

O=C(Nc1ccccc1)OCC(CN1CCCCC1)OC(=O)Nc1ccccc1 (centres undefined)
inactive: Potency [1] | Potency [2] | Potency [3] | Potency [4]

N#Cc1c(F)cccc1F
inactive: Potency [1] | Potency [2] | Potency [3] | Potency [4]

O=C(O)COC(=O)Cc1ccccc1Nc1c(Cl)cccc1Cl
inactive: Potency [1] | Potency [2] | Potency [3] | Potency [4]

CCN(CC)C(C)=O
inactive: Potency [1] | Potency [2] | Potency [3] | Potency [4]

O=C(CCN1CCN2CCCC2C1)N1c2ccccc2Sc2ccc(Cl)cc21 (centres undefined)
inactive: activity change, negative = cytotoxicity [1] -22.2% [at 15.8 µM] | activity change, negative = cytotoxicity [2] -0.0558% [at 19 µM] | activity, negative = inhibition [3] -11.3% [at 19 µM] | Potency [4]

CCCCCCCCCCCCCCCBr
inactive: Potency [1] | Potency [2] | Potency [3] | Potency [4]

Cc1ccccn1
inactive: Potency [1] | Potency [2] | Potency [3] | Potency [4]

O=C(O)c1cn(C2CC2)c2cc(Cl)c(F)cc2c1=O
inactive: Potency [1] | Potency [2] | Potency [3] | Potency [4]

CC(C(=O)O)c1ccc(C(=O)c2ccccc2)s1 (centres undefined)
active: Potency [4] 8.41 µM
inactive: Potency [1] | Potency [2] | Potency [3]

CC(=O)O[C@@H]1C(=O)O[C@@H]2[C@H]1OC(=O)[C@@H]2OC(C)=O
inactive: Potency [1] | Potency [2] | Potency [3] | Potency [4]

O=[N+]([O-])c1cc[n+]([O-])cc1
inactive: Potency [1] | Potency [2] | Potency [3] | Potency [4]

ClC(Cl)(Cl)c1ccc(C(Cl)(Cl)Cl)cc1
inactive: Potency [1] | Potency [2] | Potency [3] | Potency [4]

NC(=S)N/N=C/c1cccnc1
inactive: Potency [1] | Potency [2] | Potency [3] | Potency [4]

CN(C)CCCNCCCN
active: Potency [1] 48.8 µM
inactive: Potency [2] | Potency [3] | Potency [4]

Oc1ccc(O)c2c(O)cccc12
inactive: Potency [1] | Potency [2] | Potency [3] | Potency [4]

CN(c1nccc(=O)[nH]1)C1CCN(c2nc3ccccc3n2Cc2ccc(F)cc2)CC1
inactive: Potency [1] | Potency [2] | Potency [3] | Potency [4]

CCCCCCCCCCCCC(=O)O
active: Potency [1] 24.6 µM
inactive: Potency [2] | Potency [3] | Potency [4]

CN1CCN(C2=Nc3ccccc3Sc3ccc(Cl)cc32)CC1
inactive: Potency [1] | Potency [2] | Potency [3] | Potency [4]

CCCCOc1cc(C(=O)OCCN(CC)CC)ccc1N
inactive: Potency [1] | Potency [2] | Potency [3] | Potency [4]

O=C(C(=O)c1ccc(Br)cc1)c1ccc(Br)cc1
inactive: activity change, negative = cytotoxicity [1] 5.23% [at 15.8 µM] | activity change, negative = cytotoxicity [2] 1.34% [at 19 µM] | activity, negative = inhibition [3] 45.5% [at 19 µM] | Potency [4]

Nc1ccc(C(=O)N2CC3CC(CN(Cc4ccccc4)C3)C2)cc1
inactive: Potency [1] | Potency [2] | Potency [3] | Potency [4]

CC(=O)/C=C/C1C(C)=CCCC1(C)C (centres undefined)
inactive: Potency [1] | Potency [2] | Potency [3] | Potency [4]

Cc1ccc(C)o1
inactive: Potency [1] | Potency [2] | Potency [3] | Potency [4]

CCCCCOC(=O)c1ccc(O)cc1
active: Potency [4] 1.23 µM
inactive: Potency [1] | Potency [2] | Potency [3]

CC(=O)/C(C)=C/C1C(C)=CCCC1(C)C (centres undefined)
inactive: Potency [1] | Potency [2] | Potency [3] | Potency [4]

Cn1c(=O)c2c(ncn2CC(O)CO)n(C)c1=O (centres undefined)
inactive: Potency [1] | Potency [2] | Potency [3] | Potency [4]

Cl/C(=C\n1cncn1)c1ccc(Cl)cc1Cl
inactive: Potency [1] | Potency [2] | Potency [3] | Potency [4]

CC1CCc2cc(F)cc3c(=O)c(C(=O)O)cn1c23 (centres undefined)
inactive: Potency [1] | Potency [2] | Potency [3] | Potency [4]

CCCCCCCCCCCCCCC1CO1 (centres undefined)
inactive: Potency [1] | Potency [2] | Potency [3] | Potency [4]

NC1CCN(c2nc3c(cc2F)c(=O)c(C(=O)O)cn3-c2ccc(F)cc2F)C1 (centres undefined)
inactive: Potency [1] | Potency [2] | Potency [3] | Potency [4]

COc1ccc(C(C)=O)cc1
inactive: Potency [1] | Potency [2] | Potency [3] | Potency [4]

c1ccc(CNCc2ccccc2)cc1
inactive: Potency [1] | Potency [2] | Potency [3] | Potency [4]

CCCCC(CC)(CO)CO
inactive: Potency [1] | Potency [2] | Potency [3] | Potency [4]

CC(C)c1ccc2c(C(C)C)cc(C(C)C)c(S(=O)(=O)O)c2c1
inactive: Potency [1] | Potency [2] | Potency [3] | Potency [4]

CC(=O)OCCc1ccccc1
inactive: Potency [1] | Potency [2] | Potency [3] | Potency [4]

Cc1cccc(C(C)(C)C)c1O
inactive: Potency [1] | Potency [2] | Potency [3] | Potency [4]

NCCCN(CCO)CCO
inactive: Potency [1] | Potency [2] | Potency [3] | Potency [4]

CCCCCCCCCC(=O)OCC
inactive: Potency [1] | Potency [2] | Potency [3] | Potency [4]

CCCCCCCC/C=C\CCCCCCCC(N)=O
inactive: Potency [1] | Potency [2] | Potency [4]

O=C(O)C(c1ccc(Cl)cc1)c1ccc(Cl)cc1
inactive: Potency [1] | Potency [2] | Potency [3] | Potency [4]

C=CC(C)(CCC=C(C)C)OC(=O)c1ccccc1 (centres undefined)
inactive: Potency [1] | Potency [2] | Potency [3] | Potency [4]

CCOc1ccc(NC(=O)CC(C)=O)cc1
inactive: Potency [1] | Potency [2] | Potency [3] | Potency [4]

O=[N+]([O-])c1cccc(Cl)c1Cl
inactive: Potency [1] | Potency [2] | Potency [4]

C#CCOC(=O)[C@@H](C)Oc1ccc(Oc2ncc(Cl)cc2F)cc1
inactive: Potency [1] | Potency [3] | Potency [4]

O=C(/C=C/c1ccc(O)c(O)c1)O[C@@H]1C[C@](O)(C(=O)O)C[C@@H](O)[C@H]1O
inactive: Potency [1] | Potency [2] | Potency [4]

CC(=O)N(O)CCCCCNC(=O)CCC(=O)N(O)CCCCCNC(=O)CCC(=O)N(O)CCCCCN
inactive: Potency [1] | Potency [2] | Potency [4]

C=C(C)C(=O)OCCN(C)C
inactive: Potency [1] | Potency [2] | Potency [3] | Potency [4]

O=C1Nc2cc(Cl)ccc2Oc2ccccc21
inactive: Potency [1] | Potency [2] | Potency [4]

CCCCCCCCCO
inactive: Potency [1] | Potency [2] | Potency [4]

Cn1c(N)nc2nc[nH]c2c1=O
inactive: Potency [1] | Potency [2] | Potency [3] | Potency [4]

O=S1(=O)c2cccc3cccc(c23)N1CCCN1CCN(c2ccc(F)cc2)CC1
inactive: Potency [1] | Potency [2] | Potency [3] | Potency [4]

O=C(O)/C=C/c1cnc[nH]1
inactive: Potency [1] | Potency [2] | Potency [4] | outcome [5] | outcome [6]

CCN(CC)C(C)CN1c2ccccc2Sc2ccccc21 (centres undefined)
inactive: Potency [1] | Potency [2] | Potency [4] | outcome [5]

CC(C)CC=O
inactive: Potency [1] | Potency [2] | Potency [4]

CCCCCCCCCCCCCCCC(=O)OC/C=C(C)/C=C/C=C(C)/C=C/C1=C(C)CCCC1(C)C
inactive: Potency [1] | Potency [3] | Potency [4]

CCCCCC/C=C/C=O
inactive: Potency [1] | Potency [2] | Potency [3] | Potency [4]

Nc1nc(N)c2nc(CNc3ccc(C(=O)N[C@@H](CCC(=O)O)C(=O)O)cc3)cnc2n1
inactive: Potency [1] | Potency [2] | Potency [4]
